High-throughput results: PubChem, several laboratories
In the library only some 2.2% were active in any assay of this set; here they are far more common.
APP transl inh = APP translation inhibition; SH-SY5Y APP 5'UTR-luciferase reporter, luminescence; inhibition, % at 2 µM; hit rate 0.82% among 190,000; AID 1285;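 active = inhibition above a set limit, derived from the sample mean plus 3 SD, cut at about 45% in these data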
Ba/F3 V617F tox = reduce viability of Ba/F3 cells dependent on JAK2V617F. Ba/F3 EpoR-JAK2V617F viability, ATP luminescence. hit rate 1.1% among 220,000. inhibition, % at 5.6 µM;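 active = inhibition above the campaign mean plus 3 SD over all tested compounds, cut at about 24% in these data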;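 note: cytokine-independent growth of Ba/F3 cells driven by EpoR plus mutant JAK2; 0% = DMSO-treated cells and 100% = JAK inhibitor I control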
BaF3 parental = reduces parental Ba/F3 cell viability, JAK2V617F counter-screen | hit rate 1.1% among 220,000 | AID 1486 | CellTiter-Glo ATP luminescence | inhibition, % at 5.6 µM;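 active = inhibition above a per-campaign cutoff, the mean inhibition of all tested compounds plus 3 SD, cut at about 27% in these data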;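 note: 0% = DMSO wells and 100% = JAK Inhibitor I control wells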
KLF5 inhibitor = inhibitors of KLF5 expression. DLD-1 KLF5 promoter-luciferase reporter, luminescence. inhibition, % at 5 µM. hit rate 0.23% among 290,000. AID 1700;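 active = inhibition above a per-plate limit of that plate's mean compound inhibition plus 3 SD, cut at about 60% in these data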;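 note: 0% = DMSO wells and 100% = LY294002 at 200 µM; higher means less KLF5 promoter-driven luciferase light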
aSyn UTR inh = 5' untranslated region of α-synuclein, MLPCN primary screen. alpha-synuclein 5'UTR reporter, inhibitor activity. inhibition, % (tested at 7.5 µM). hit rate 0.82% among 300,000; in the data active = inhibition above about 60%;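 note: H4 neuroglioblastoma cells stably carrying SNCA 5'UTR luciferase fusion; 0% = DMSO wells and 100% = positive control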
IEC-6 tox = kills IEC-6 intestinal cells in KLF5 counter-screen; hit rate 0.78% among 290,000; inhibition, % at 5 µM; IEC-6 cytotoxicity, luminescence viability; AID 1825; in the data active = inhibition above about 22%;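 note: 0% = plate median of test compound wells and 100% = cytotoxic reference compound wells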
An asterisk follows results filed as active; x = no result shown.

SMILES | APP transl inh | Ba/F3 V617F tox | BaF3 parental | KLF5 inhibitor | aSyn UTR inh | IEC-6 tox
CN1c2cccc3cccc(c23)N(C)C1(C)C | 3.4 | 27.3* | 57.6* | -1.1 | 10.9 | 4.9
O=C(C(=O)N1CCCCC1)c1c(-c2ccccc2)[nH]c2ccccc12 | x | x | x | -0.3 | 1.4 | 0.0
Cc1ccc(-n2c(C)cc(C(=O)NS(=O)(=O)c3ccc(C)cc3)c2C)cc1 | -21.9 | -1.1 | 3.8 | -27.9 | -22.5 | 3.8
Cc1ccc(S(=O)(=O)Nc2ccc(C(=O)N3CCCC3)cc2)c(C)c1NS(C)(=O)=O | x | x | x | -11.8 | 5.2 | -0.6
O=C(CSc1nnc(Cn2nnc3ccccc32)o1)N(Cc1ccc(F)cc1)c1ccccc1 | 3.8 | 8.8 | 41.3* | -14.5 | -11.2 | 7.6
CCCC(=O)NC(c1ccc(OC)c(OC)c1)c1cc(Cl)c2cccnc2c1O (stereo unspecified) | 53.2* | -4.8 | 1.9 | -2.6 | 50.2 | -0.6
Cc1ccccc1NS(=O)(=O)c1cc2c3c(c1)CC(=O)N3CCC2 | x | x | x | -38.4 | 6.1 | 1.8
O=Nc1ccc(O)c2ncccc12 | x | 98.9* | 102.8* | 10.2 | -235.5 | 19.4
CCCN(Cc1nnc(-c2ccccc2Cl)o1)C(=O)c1cc([N+](=O)[O-])cc([N+](=O)[O-])c1 | -4.8 | -0.2 | 6.9 | -17.3 | -24.8 | -1.3
CSCCC(NS(=O)(=O)c1cccs1)C(=O)NCc1cccs1 (stereo unspecified) | 47.3* | -2.4 | 4.6 | 6.3 | 2.7 | -1.7
CN(C)c1ccc(C(=O)c2ccccc2)cc1 | -64.7 | 4.5 | 7.2 | -108.7 | -119.0 | 4.6
Cc1c(CCC(=O)O)c(=O)oc2c(C)c(OCc3cc4c(cc3Cl)OCO4)ccc12 | x | -5.2 | 0.1 | 1.4 | 15.1 | 0.6
CCN(CC)CCNC(=O)c1ccc(Cl)c(S(=O)(=O)Nc2ccc(Cl)cc2)c1 | 59.9* | 2.1 | 7.2 | -10.3 | 10.5 | 0.9
CCCCCN=C(N)N/N=C/c1c[nH]c2ccc(OC)cc12 | x | x | x | x | 108.3* | x
NNC(=O)c1nn(-c2ccccc2)cc1O | -23.7 | -3.9 | 5.0 | -11.8 | 83.4* | -2.8
CCO[C@H]1OC(C(=O)NCc2nc3ccccc3[nH]2)=C[C@@H](c2ccc(Br)cc2)[C@@H]1CCCO | x | x | x | x | -3.7 | x
Nc1ccn([C@@H]2CS[C@H](CO)O2)c(=O)n1 | x | -1.9 | -5.5 | -31.8 | 31.3 | -2.4
Cc1cc(C(=O)N/N=C/c2ccc([N+](=O)[O-])s2)n[nH]1 | x | 6.4 | 2.8 | 12.0 | 79.3* | 3.4
CCC(=O)c1ccc(OCC(O)Cn2c(C)nc3ccccc32)cc1 (stereo unspecified) | -7.8 | 41.7* | 44.2* | -34.1 | x | 6.2
COc1ccccc1C(N)=S | -0.6 | 2.3 | 3.4 | -20.4 | -23.4 | -0.9
Cc1ccc(/C(O)=C2/C(=O)C(=O)N(CC(=O)O)C2c2ccc([N+](=O)[O-])cc2)cc1 (stereo unspecified) | x | x | x | -36.8 | 9.1 | -3.4
CC(C)(C)C(=O)NC(=S)Nc1ccccc1C(=O)Nc1ccccc1 | 17.4 | -2.1 | 95.3* | -21.5 | 6.6 | 0.8
COc1ccc(C(=O)NC(=S)Nc2ccc(CN3CCOCC3)cc2)cc1Br | x | x | x | -14.2 | 18.3 | 8.9
O=C(NCc1cccs1)C1CCN(c2ccc(S(=O)(=O)N3CCOCC3)cc2Cl)CC1 | 92.7* | 72.6* | 77.8* | 74.3* | 23.6 | 76.1*
COCCN(CCOC)S(=O)(=O)c1ccc(NC(=O)c2cnccn2)cc1 | x | x | x | -50.1 | 1.3 | 6.6
SMILES | APP transl inh | Ba/F3 V617F tox | BaF3 parental | KLF5 inhibitor | aSyn UTR inh | IEC-6 tox
Oc1ccc(/C=N/Nc2nc(N3CCCCCC3)nc(N3CCCCCC3)n2)c(O)c1 | 4.9 | 47.5* | 33.9* | -10.7 | 20.7 | 0.5
Cc1ccc(NC(=S)/N=C(\N)Nc2nc(C)c3cc(C)ccc3n2)c(C)c1 | -6.9 | 42.2* | 51.2* | 3.7 | 27.3 | 3.0
CC(C)Oc1ncnc2c1[nH]c1ccccc12 | x | 0.3 | 36.3* | -35.0 | -35.2 | 6.2
CCN(CC)S(=O)(=O)c1cccc2cccnc12 | -9.0 | -3.2 | 1.9 | -31.0 | -40.4 | 2.2
CC1CCN(c2ccc(NC(=O)c3ccc([N+](=O)[O-])o3)cc2)CC1 | x | x | x | x | 44.3 | x
CN(C)c1cccc(C(=O)N2CCCC(C(=O)c3cc(F)ccc3F)C2)c1 (stereo unspecified) | 12.0 | -1.5 | 1.1 | -9.2 | 10.4 | -1.0
CC1CC(CCC(=O)NC(=S)Nc2ccc(Cl)cn2)C(=O)O1 (stereo unspecified) | -9.1 | -2.9 | 7.3 | -22.3 | 20.9 | -5.6
CC1CCC(=O)N(CCC#N)CC1 (stereo unspecified) | x | x | x | -20.8 | 1.7 | -0.4
CC1=CC(C)C2COC(c3ccc[n+](C)c3)C1C2C (stereo unspecified) | -2.7 | 35.1* | 39.8* | -56.0 | -6.8 | -7.1
Cc1nn(-c2ccccc2)c(C)c1/C=N/NC(=O)c1cc(-c2cccc3ccccc23)n[nH]1 | 4.3 | 6.2 | 5.2 | -57.8 | -2.2 | 6.8
O=C(c1ccc(-c2nc3ccccc3s2)s1)N1CCOCC1 | -65.1 | 2.2 | 6.6 | 56.7 | 100.4* | 9.1
COc1ccccc1C(=O)N/C(=C\c1cn(S(=O)(=O)N(C)C)c2ccccc12)C(=O)N1CCOCC1 | x | x | x | -23.6 | -12.0 | 7.0
O=c1[nH]cc(F)c(=O)[nH]1 | 6.0 | 86.1* | 82.7* | 45.8 | -31.4 | 86.4*
O=C(O)CS(=O)CC(=O)Nc1cccc(C(F)(F)F)c1 (stereo unspecified) | 8.2 | -2.0 | 7.5 | -19.1 | -0.4 | 0.7
O=C(NCCC1=CCCCC1)c1cc(-c2ccncc2)nc2ccccc12 | 27.8 | -2.1 | 7.4 | -6.5 | -2.3 | 4.0
Cc1ccc2nc(-c3cc(N)cc(N)c3)oc2c1 | 38.3 | -0.3 | 1.2 | -7.4 | 62.5* | -8.1
Cc1ccc(S(=O)(=O)n2[nH]c(=O)cc2NC(=O)c2cccs2)cc1 | 6.6 | 26.3* | 35.0* | 0.9 | 8.0 | -0.3
CCOC(=O)Cc1ccc(NC(=O)c2ccc([N+](=O)[O-])cc2)cc1 | -2.8 | -2.3 | 33.4* | -18.5 | -14.3 | 3.5
O=C(O/N=C1/CCCc2occc21)c1ccc(Cl)cc1Cl | x | 0.0 | 4.7 | 14.9 | -17.8 | 7.7
CCn1c2ccccc2c2cc(NC(=O)COc3ccccc3OC)ccc21 | 35.6 | 4.3 | 9.8 | -12.5 | 24.4 | 12.8
CCn1c(CNc2ccc(F)cc2)nnc1SCCN1CCCCC1 | -7.4 | -2.5 | 93.4* | -17.2 | -0.1 | -2.5
Cc1ccccc1NC1=C/C(=N\S(=O)(=O)c2ccc(C(=O)O)cc2)c2ccccc2C1=O | x | x | x | -17.5 | -69.0 | 16.0
COc1ccc(OCc2nc3ccccc3n2C(C)C)cc1 | 13.0 | 0.3 | 8.9 | 3.1 | -2.5 | 1.4
O=C(NC(=S)NCCC1=CCCCC1)c1cccnc1 | 5.7 | -1.3 | 4.4 | 2.6 | 5.0 | -1.3
CC(C)(C)c1ccc(C(=O)Nc2ccc(Cl)cc2)cc1 | -125.6 | -2.8 | -1.5 | -93.2 | -109.9 | 5.7
CCc1nc(SCC#N)c(C#N)cc1C | 0.9 | -0.5 | 4.0 | -18.2 | 68.5* | 2.3
